Source: PubChem BioAssay (NCATS)
Where “and” joins values, the source holds several entries; their conditions need not be identical. Equal values may be shown once. Records with an inconclusive call do not appear. Calls of active or inactive are those of the source. Calls follow the shape of the dose curve; as a rule, active = well fitted curve in the direction sought with a large enough effect; inconclusive = small, poorly fitted or top-dose-only effect, or another doubt; inactive = no such curve, though single readings can be large; an effect the other way counts as inactive or inconclusive.

What was measured:
[1] = target: Cellular tumor antigen p53 (Homo sapiens) (UniProt P04637); assay: Primary qHTS for small molecule compounds that upregulate eGFP-tagged delta133p53alpha (in N-terminal) cells. (AID 2060322); details: NCI-H358 eGFP-delta133p53alpha fluorescence, 24 h; activation: active compounds read high; also: nearly all actives have a fitted effect of over 75% in size;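 as to activation: series mostly up to about 56 µM; 0% = DMSO vehicle and 100% = reference activator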
Method in brief: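 NCI-H358 cells pre-induced 24 h with 10 ng/ml doxycycline to express N-terminal eGFP-delta133p53alpha, then dosed 24 h at 37C without doxycycline; fixed, Hoechst-stained, GFP intensity by laser scanning cytometry, normalized to DMSO (0%) and 57.5 uM 5-azacytidine (100%).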

[2] = BET inhibitor-based combinations targeting novel dependencies in MECOM-rearranged (r) AML: OCI-AML3 cell line (AID 2202232); details: Potency: OCI-AML3 viability; also: nearly all actives have a fitted effect of over 35% in size
Method in brief: (§1)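 Here, 11-point titrations of each agent were applied to 500 seeded cells and incubated 48 hr; CellTiter-Glo signal, scaled against DMSO and empty wells, was integrated as AUC, then Z-scored within the individual line.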

[3] = BET inhibitor-based combinations targeting novel dependencies in MECOM-rearranged (r) AML: MV-4-11 cell line (AID 2202233); also: nearly all actives have a fitted effect of over 45% in size
Method in brief: (§2)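 Normalized to DMSO and empty-well controls, the luminescence data from CellTiter-Glo after 48 hr drug exposure were fitted across 11 concentrations. Reported metrics are area under the dose-response curve and its Z-transformed form.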

[4] = BET inhibitor-based combinations targeting novel dependencies in MECOM-rearranged (r) AML: UCSD-AML1 cell line (AID 2202235); also: nearly all actives have a fitted effect of over 40% in size
Method in brief: as §2

[5] = BET inhibitor-based combinations targeting novel dependencies in MECOM-rearranged (r) AML: AML-191 cell line (AID 2202236; also: nearly all actives have a fitted effect of over 35% in size)
Method in brief: as §1

[6] = BET inhibitor-based combinations targeting novel dependencies in MECOM-rearranged (r) AML: AML-194 cell line (AID 2202237; also: nearly all actives have a fitted effect of over 40% in size)
Method in brief: as §1

[7] = BET inhibitor-based combinations targeting novel dependencies in MECOM-rearranged (r) AML: HNT-34 cell line (AID 2202234); also: nearly all actives have a fitted effect of over 35% in size
Method in brief: as §2
Potency is read from the fitted curve at half-maximal effect.

Chain of Cellular tumor antigen p53 (Homo sapiens) (P04637 whole entry, looked up): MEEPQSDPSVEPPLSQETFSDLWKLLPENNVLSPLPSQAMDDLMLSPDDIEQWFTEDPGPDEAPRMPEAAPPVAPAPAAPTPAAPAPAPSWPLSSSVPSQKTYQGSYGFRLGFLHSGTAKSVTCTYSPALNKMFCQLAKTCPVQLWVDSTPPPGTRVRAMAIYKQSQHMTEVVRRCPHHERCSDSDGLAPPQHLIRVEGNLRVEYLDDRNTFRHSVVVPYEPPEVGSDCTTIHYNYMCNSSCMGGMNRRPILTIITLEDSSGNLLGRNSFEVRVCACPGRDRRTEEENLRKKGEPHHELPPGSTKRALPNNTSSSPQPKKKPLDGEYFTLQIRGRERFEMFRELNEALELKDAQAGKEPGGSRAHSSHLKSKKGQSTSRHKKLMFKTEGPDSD

O=C(O)[C@@H](c1ccc(OCc2ccc3ccccc3n2)cc1)C1CCCC1
active: Potency [3] 13200 nM
inactive: activation [1] -11.6% | Potency [2] | Potency [4] | Potency [5] | Potency [6]

Oc1cc2c(cc1O)C1c3ccc(O)c(O)c3OCC1(O)C2 (centres undefined)
active: Potency [2] 23500 nM | Potency [3] 23500 nM | Potency [4] 20900 nM
inactive: activation [1] -7.38%

CC(C)(Sc1cc(C(C)(C)C)c(O)c(C(C)(C)C)c1)Sc1cc(C(C)(C)C)c(O)c(C(C)(C)C)c1
inactive: activation [1] 5.08% and 14.9% | Potency [2] | Potency [3] | Potency [7] | Potency [4]
active: Potency [6] 13200 nM

Cc1c(C(=O)NN2CCCCC2)nn(-c2ccc(Cl)cc2Cl)c1-c1ccc(Cl)cc1
active: Potency [3] 20900 nM
inactive: activation [1] 8.47% and -3.72% | Potency [2] | Potency [4]

NC(=O)N1CCC(CC(=O)N2CCC([C@H]3c4ncc(Br)cc4CCc4cc(Cl)cc(Br)c43)CC2)CC1
inactive: activation [1] 7.44%
active: Potency [2] 1180 nM | Potency [3] 16600 nM | Potency [7] 11800 nM | Potency [4] 3720 nM

Cc1[nH]nc2ccc(-c3cncc(OC[C@@H](N)Cc4ccccc4)c3)cc12
active: Potency [1] 21700 nM | Potency [2] 1180 nM | Potency [3] 132 nM | Potency [7] 662 nM | Potency [4] 468 nM | Potency [5] 833 nM | Potency [6] 1180 nM

N=c1ccn2c(n1)O[C@H]1[C@@H](O)[C@@H](CO)O[C@H]12
active: Potency [2] 5250 nM | Potency [3] 1320 nM | Potency [7] 235 nM | Potency [4] 83.3 nM | Potency [5] 235 nM | Potency [6] 118 nM
inactive: activation [1] 18.1%
